Source: PubChem BioAssay (National Center for Advancing Translational Sciences (NCATS))
ALDH1A1 inh: inhibitors of human aldehyde dehydrogenase 1A1. P00352. Purified ALDH1A1, NADH fluorescence, propionaldehyde substrate. Potency, µM (series often up to 75.3 µM), hits mostly inhibitors. 7.3% of 220,000 active
PNC assembly inh: blocks assembly of the perinucleolar compartment; PC3M PTB-GFP, PNC prevalence imaging, 16 h; active compounds read low; AID 2417; 3.1% of 140,000 active; activity change (PNC), negative = inhibition, % at 10 µM;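 active = readout at or below -70, meaning at least 70% loss of cells showing the perinucleolar compartment, a nuclear body marking cancer cells; inconclusive = readout between -30 and a set limit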
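Compounds are pinned in duplicate onto adhered PC3M cells stably expressing GFP-tagged PTB and incubated 16 h at 37 C. Cells are then fixed, nuclei stained with Hoechst, and PNC-positive cells counted.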
HPGD inh: HPGD (human) dehydrogenase inhibition; purified HPGD, NADH fluorescence kinetic, PGE2 substrate; P15428; AID 894; 4.3% of 150,000 active; Potency, µM, most hits filed as inhibitors
Target sequence (P15428 whole entry, looked up): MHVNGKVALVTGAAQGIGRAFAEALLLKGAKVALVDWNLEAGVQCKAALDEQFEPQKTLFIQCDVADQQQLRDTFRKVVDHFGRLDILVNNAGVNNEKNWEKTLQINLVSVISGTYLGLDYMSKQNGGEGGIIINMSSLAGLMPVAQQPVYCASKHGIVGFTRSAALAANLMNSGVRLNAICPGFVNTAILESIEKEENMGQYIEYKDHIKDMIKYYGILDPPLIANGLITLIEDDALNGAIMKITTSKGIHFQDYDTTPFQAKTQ
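NADH formation kinetics: reaction with 30 uM PGE2 and 1 mM NAD+ (final), 20 nM enzyme, Tris-HCl pH 8 with Tween 20, after 15 min compound preincubation at room temperature. Fluorescence change, last versus first of five reads.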
Large screens that a line does not name were inactive; ! = not active in a repeat. Rows were chosen to be rich in hits. Some 11% of all compounds tested hit in one or more screens of this group. Unless noted, calls come from the whole dose curve; as a rule, active = well fitted inhibition curve with a large enough effect (not every such curve was filed as active); inconclusive = small, poorly fitted or top-dose-only effect, or another doubt; inactive = no such curve, though single readings can be large or run the other way.

Cc1ccc(C(=O)c2ccc(CC(=O)O)n2C)cc1	HPGD inh 15.8µM! (no result: PNC assembly inh)
COc1cc(CNC(=O)CCCC/C=C/C(C)C)ccc1O	ALDH1A1 inh 2µM! (no result: PNC assembly inh)
CCN(CC)c1ccc(/C=C2/C(=O)NC(=O)N(Cc3ccco3)C2=O)cc1	ALDH1A1 inh 0.562µM, HPGD inh 10µM
CCOc1ccc(CC2C(=O)NC(=O)N(c3ccc(CC)cc3)C2=O)cc1 (centres undefined)	ALDH1A1 inh 22µM
O=C1NC(=S)NC(=O)C1=Cc1cccn1-c1ccc(O)cc1	ALDH1A1 inh 20µM (no result: PNC assembly inh, HPGD inh)
COc1ccc(-n2c(O)c(/C=C/C=Nc3ccccc3)c(=O)[nH]c2=O)cc1	none
O=C1NC(=O)N(c2ccccc2F)C(=O)/C1=C/c1ccc(Sc2nc3ccccc3[nH]2)o1	ALDH1A1 inh 10µM, HPGD inh 3.55µM
O=C1NC(=O)C2(Cc3ccccc3N3CCCC32)C(=O)N1Cc1ccccc1 (centres undefined)	ALDH1A1 inh inconclusive
C[C@@H]1O[C@H](O[C@@H]2C[C@@H](O)[C@]3(CO)[C@H]4[C@H](O)C[C@]5(C)[C@@H](C6=CC(=O)OC6)CC[C@@]5(O)[C@@H]4CC[C@]3(O)C2)[C@@H](O)[C@H](O)[C@H]1O	none (no result: PNC assembly inh)
CCCCn1c(O)c(C(CC)=NCc2cccnc2)c(=O)[nH]c1=O	none
O=C(O)C[SH+]CC(=O)O.O=C(O)C[SH+]CC(=O)O.[Cu]	none (no result: ALDH1A1 inh, PNC assembly inh)
O=c1[nH]c(=O)n(-c2ccccc2)c(O)c1N=Nc1ccc(Br)cc1	none (no result: PNC assembly inh, HPGD inh)
O=C1NC(=O)N(c2cccc(Cl)c2)C(=O)/C1=C\c1ccc(Sc2nc3ccccc3[nH]2)o1	ALDH1A1 inh 22.4µM, HPGD inh 7.94µM
COc1cc(-c2ccc(=O)[nH]n2)ccc1OC(F)F	HPGD inh 20µM! (no result: PNC assembly inh)
O=c1[nH]c(=O)n(-c2ccccc2)c(O)c1/C=C/C=Nc1ccccc1	none
CC1(C)[C@@H](O)C[C@H]2[C@](C)(O)[C@@H]3CC[C@H]4[C@@H](O)[C@@]3(C[C@@H](O)[C@@]21O)C[C@@]4(C)O	none (no result: PNC assembly inh, HPGD inh)
CC(=O)OCC(=O)[C@@H]1CC[C@H]2[C@H]3CC[C@H]4C[C@@H](O)CC[C@]4(C)[C@@H]3C(=O)C[C@@]12C	none (no result: PNC assembly inh)
CN1C(=O)NC(=O)C2(Cc3ccccc3N3CCOCC32)C1=O (centres undefined)	PNC assembly inh inconclusive
CCc1ccc(N2C(=O)NC(=O)/C(=C/c3cccn3CCOc3ccc(C)cc3)C2=O)cc1	PNC assembly inh inconclusive
C=CCn1c(O)c(C(CC)=NC(C)c2ccccc2)c(=O)[nH]c1=O (centres undefined)	ALDH1A1 inh inconclusive, PNC assembly inh -94
CN(C)C(=O)Cl	ALDH1A1 inh inconclusive (no result: PNC assembly inh)
CCC(=NCc1cccnc1)c1c(O)n(Cc2ccccc2)c(=O)[nH]c1=O	ALDH1A1 inh inconclusive, HPGD inh 16µM
C[C@@]12C=CC(=O)C=C1CCC1C2CC[C@]2(C)C(=O)CCC12 (some centres undefined)	none (no result: PNC assembly inh)
O=P(O)(O)CCP(=O)(O)O	none (no result: PNC assembly inh)
O[C@@H](Cc1ccncc1)C(Cl)(Cl)Cl	none (no result: PNC assembly inh)
CC1CC[C@@]2(OC1)O[C@@H]1[C@@H](O)[C@H]3C4CC[C@H]5C[C@@H](O[C@@H]6O[C@H](CO)[C@H](O[C@@H]7O[C@H](CO)[C@@H](O)[C@H](O[C@@H]8OC[C@@H](O)[C@H](O)[C@H]8O)[C@H]7O[C@@H]7O[C@H](CO)[C@@H](O)[C@H](O[C@@H]8O[C@H](CO)[C@@H](O)[C@H](O)[C@H]8O)[C@H]7O)[C@H](O)[C@H]6O)[C@H](O)C[C@]5(C)C4CC[C@]3(C)[C@H]1[C@@H]2C (some centres undefined)	none (no result: PNC assembly inh)
CCCCC[C@@H](/C=C/C=C\CCCCCCCC(=O)O)OO	none (no result: PNC assembly inh)
N[C@H](Cc1c[nH]c2ccccc12)P(=O)(O)O	none (no result: PNC assembly inh)
COc1cc(C2c3cc4c(cc3C(O)C3COC(=O)C23)OCO4)cc(OC)c1O (centres undefined)	none (no result: PNC assembly inh)
ClC1=C(Cl)C2(Cl)C3C4CC(C5OC45)C3C1(Cl)C2(Cl)Cl (centres undefined)	none (no result: PNC assembly inh)
CCN(CC)c1ncnc2c1ncn2[C@@H]1O[C@H](COP(=O)(O)OP(=O)(O)C(Br)(Br)P(=O)(O)O)[C@@H](O)[C@H]1O	none (no result: PNC assembly inh)
Cc1cc(/C=C2\C(=O)NC(=O)N(c3cccc(F)c3)C2=O)c(C)n1-c1cc(C(=O)O)cc(C(=O)O)c1	none (no result: PNC assembly inh, HPGD inh)
Cc1cc(/C=C2/C(=O)NC(=O)N(Cc3ccco3)C2=O)c(C)n1-c1ccccc1	ALDH1A1 inh 8.91µM, HPGD inh inconclusive
NC(=O)c1ccc(C(=O)Nc2ccc([As](=O)(O)O)cc2)cc1	none (no result: PNC assembly inh)
CN1CC[C@@]2(CCCN(C(=O)c3ccncc3)C2)C1	none (no result: PNC assembly inh)
O=C1NC(=O)[C@]2(Cc3ccccc3N3CCN(c4ccccc4)CC32)C(=O)N1c1ccccc1 (some centres undefined)	ALDH1A1 inh 25.1µM
CCOC(=O)c1c(C)n(Cc2ccccc2)c2ccc(OCC(O)Cn3nc(C)nc3C)cc12 (centres undefined)	none
Nc1ncnc2c1ncn2[C@@H]1O[C@@H]2CO[P@](=O)(S)O[C@H]2[C@H]1O	ALDH1A1 inh inconclusive (no result: PNC assembly inh)
COC1=CC2C3Cc4ccc(OC)c(O)c4[C@]2(CCN3C)CC1=O (some centres undefined)	none (no result: PNC assembly inh)
CC(C)C[C@H]1C(=O)N2CCC[C@@H]2[C@]2(O)O[C@](NC(=O)[C@@H]3C=C4c5cccc6[nH]c(Br)c(c56)C[C@H]4N(C)C3)(C(C)C)C(=O)N12	none (no result: PNC assembly inh)
COc1cc(C(c2c(C)[nH]n(-c3ccccc3)c2=O)c2c(C)[nH]n(-c3ccccc3)c2=O)cc(OC)c1OC	PNC assembly inh inconclusive
Cc1ccc(N)c(C(=O)c2ccccc2)c1	none
C=C(CO)CC1CC(O)[C@]2(C)OC3CC4OC5C[C@]6(C)O[C@]7(C)CCC8OC9C[C@]%10(C)OC%11C(C)=CC(=O)OC%11CC%10OC9C[C@@H](C)C8OC7CC6O[C@]5(C)C/C=C\C4OC3CC2O1 (some centres undefined)	ALDH1A1 inh 1.41µM (no result: PNC assembly inh, HPGD inh)
CN1CCC2=C[C@@H](O)[C@@H]3OC(=O)c4cc5c(cc4C3C21)OCO5 (some centres undefined)	ALDH1A1 inh inconclusive (no result: PNC assembly inh)
Cc1[nH]n(-c2ccccc2)c(=O)c1C(c1cccc([N+](=O)[O-])c1O)c1c(C)[nH]n(-c2ccccc2)c1=O	ALDH1A1 inh 16µM, PNC assembly inh inconclusive, HPGD inh 28µM
COC(=O)[C@@H]1C[C@@]2(O)[C@H](O)[C@H](O)[C@H](O)C[C@H]2N1Cc1cccnc1	none (no result: PNC assembly inh)
CN1C(=O)NC(=O)[C@]2(Cc3ccccc3N3CCN(c4ccccc4)CC32)C1=O (some centres undefined)	ALDH1A1 inh 25.1µM
CC(C)c1ccc(N2C(=O)NC(=O)/C(=C\C=C\c3ccco3)C2=O)cc1	none (no result: PNC assembly inh, HPGD inh)
CC/C=C\C/C=C\C/C=C\C/C=C\C/C=C\CCCC(=O)NCCc1ccc(O)c(O)c1	none (no result: PNC assembly inh)
O=c1[nH]c(=O)n(-c2ccccc2)c(O)c1/C=C1/C(c2ccccc2)=Nc2ccccc21	ALDH1A1 inh inconclusive, PNC assembly inh -91, HPGD inh 25µM
COC(=O)[C@@]1(OC)C[C@@H]2O[C@@]1(C)n1c3ccccc3c3c4c(c5c6ccccc6n2c5c31)C(=O)N(C)C4	none (no result: PNC assembly inh)
CCCCC1(C2CCCC2)Cc2cc(OCCCC(=O)O)c(Cl)c(Cl)c2C1=O (centres undefined)	none (no result: PNC assembly inh)
CC1CC[C@@]2(OC1)OC1C(O)C3C4CC[C@H]5CC(O[C@@H]6O[C@@H](CO)[C@H](OC7OC(CO)C(O)C(OC8OCC(O)C(O)[C@H]8O)[C@@H]7O[C@@H]7OC(CO)[C@H](O)[C@@H](O[C@@H]8OC(CO)C(O)C(O)C8O)C7O)C(O)C6O)C(O)C[C@]5(C)C4CC[C@]3(C)C1C2C (some centres undefined)	none (no result: PNC assembly inh)
CCOP(=O)(OCC)C(NC(=O)c1ccccc1)=C(Cl)Cl	none
COc1ccc(C(=O)c2c(C)n(CCN3CCOCC3)c3cc(I)ccc23)cc1	ALDH1A1 inh 5.01µM (no result: PNC assembly inh)
CC(=O)C1=C(O)[C@@H]2[C@@H]3c4c[nH]c5cccc(c45)C[C@@H]3C(C)(C)N2C1=O	ALDH1A1 inh inconclusive (no result: PNC assembly inh)
Cc1ccc(NC(=O)COC(=O)/C=C/c2ccco2)cc1S(=O)(=O)N(C)C	ALDH1A1 inh inconclusive
O=C1Nc2ccccc2C2(CCN(CCc3ccc(C(F)(F)F)cc3)CC2)O1	none (no result: PNC assembly inh)
